Experimental findings from PubChem BioAssay (Tox21) are described below.

A number with no mark means an inactive call. Inconclusive results are not listed. Active and inactive are the calls of the source. Unless noted, calls follow the shape of the dose curve; as a rule, active = well fitted curve in the direction sought with a large enough effect in the repeat runs; inconclusive = weak or mixed curves; inactive = no such curve, though single readings can be large; an effect the other way counts as inactive or inconclusive.

Experiment [1] concerns the target Thyrotropin-releasing hormone receptor (Homo sapiens) (UniProt P34981). In words: qHTS assay to identify small molecule agonists of the thyrotropin-releasing hormone receptor (TRHR) signaling pathway (AID 1346891; calls by dose curve;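 also: HEK293 cells expressing TRHR with calcium dye readout; series mostly up to about 58 µM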). In outline:
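HEK293/TRHR cells, 1500 per well, 18 h 37 °C; Ca dye 2 h 37 °C; pin-tool compound addition (agonist mode); kinetic fluorescence 3 min, 1 s reads; 15 concentrations, triplicate.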

The nature of experiment [2]: Human pregnane X receptor (PXR) small molecule agonists, qHTS cell viability counter screen (AID 1346977). Also: nearly all actives have a fitted effect of over 50% in size. In outline:
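Fluorescence read-out (CellTiter-Fluor) of viability in PXR-Luc HepG2 cells, multiplexed with the luciferase agonist read. Compounds in DMSO added after 5hr plating; 24hr total exposure at 37C, 5% CO2.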
(In general: qHTS replaces the single test concentration by a dilution series.)

Experiment [3] is described as follows: Caspase-3/7 induction in HepG2 cells by small molecules, qHTS assay (AID 1346978). Also: nearly all actives have a fitted effect of over 15% in size. Summed up: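 Wild-type HepG2 cells, 2,000/well, settled 5 hr at 37 C and 5% CO2, then compound-treated for 17 hr; caspase-3/7 activity read by luminescent Caspase-Glo 3/7 after 30 min at room temperature.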
A short description of experiment [4]: Caspase-3/7 induction in CHO-K1 cells by small molecules, qHTS cell viability counter screen (AID 1346979). Also: nearly all actives have a fitted effect of over 35% in size. In outline:
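CHO-K1 wt, 1,500 cells/well; 5hr pre-incubation 37C/5% CO2; compound pin transfer (DMSO); 16hr exposure; CellTiter-Fluor added, 1hr, fluorescence read.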

A short description of experiment [5]: Caspase-3/7 induction in CHO-K1 cells by small molecules, qHTS assay (AID 1346980). Also: nearly all actives have a fitted effect of over 15% in size. Summed up: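 Wild-type CHO-K1 cells exposed to compounds for 17hr at 37 C, 5% CO2. Caspase-3/7 activity then measured by Caspase-Glo 3/7 luminescence after 30min at room temperature.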
The nature of experiment [6]: Caspase-3/7 induction in HepG2 cells by small molecules, qHTS cell viability counter screen (AID 1346981). Also: series mostly up to about 92 µM; nearly all actives have a fitted effect of over 30% in size. Summed up:
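HepG2, WT, 2,000 cells/well; 5 hr pre-incubation 37 C/5% CO2; compound pin-transferred from DMSO; 16 hr exposure; CellTiter-Fluor, 1 hr; fluorescence read.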

Experiment [7] deals with Nuclear receptor subfamily 1 group I member 2 (Homo sapiens) (UniProt O75469). In words: Human pregnane X receptor (PXR) small molecule agonists, qHTS assay (AID 1346982). Also: nearly all actives have a fitted effect of over 35% in size. In outline:
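Luciferase signal from ONE-Glo (30 min, room temperature) measured activation of hPXR-driven CYP3A4 reporter expression in PXR-Luc HepG2 cells treated with compounds for 24 hr at 37 C.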

The target in experiment [8] is Acetylcholinesterase (Homo sapiens) (UniProt P22303). Briefly: Acetylcholinesterase (AChE) small molecule antagonists: enzyme-based qHTS assay (AID 1347397; calls by dose curve; also: nearly all actives have a fitted effect of over 55% in size). The conditions noted are these: Potency: AChE enzyme activity inhibition; outcome: AChE enzyme activity inhibition. Summed up:
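Recombinant human AChE (50 mU/mL) preincubated with compound 30 min at room temperature; acetylthiocholine plus DTNB then added, and thiocholine formation read colorimetrically after 10 min at room temperature. DMSO served as vehicle control.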

For experiment [9] the target is unchanged. In words: Acetylcholinesterase (AChE) small molecule antagonists: fluorescence cell-based qHTS assay (AID 1347398; calls by dose curve; also: nearly all actives have a fitted effect of over 50% in size). The conditions noted are these: Potency: AChE activity; outcome: AChE activity. Summed up: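 SH-SY5Y cells (2000/well), attached overnight, incubated with compound 30 min at 37 C. Acetylthiocholine plus Thiolite Green then added for 40 min at room temperature. Thiocholine fluorescence (Ex/Em 490/520 nm) reports cellular AChE activity.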

For experiment [10] the target is unchanged. In words: Acetylcholinesterase (AChE) small molecule antagonists: enzyme-based qHTS assay with human liver microsomes (AID 1347399; calls by dose curve; also: nearly all actives have a fitted effect of over 60% in size). The conditions noted are these: Potency: qHTS inhibition; outcome: qHTS inhibition. In outline: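 Recombinant human AChE (50 mU/mL in the enzyme mix) and human liver microsomes (0.25 mg/mL final) were preincubated with compound and NADPH (0.25 mg/mL final) for 30 min at 37 C. Acetylthiocholine/DTNB was then added; thiocholine was read colorimetrically after 10 min at room temperature.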

Experiment [11] deals with Cytochrome P450 2C19 (Homo sapiens) (UniProt P33261). Briefly: Cytochrome P450 Family 2 Subfamily C Member 19 (CYP2C19) small molecule antagonists: luciferase reporter qHTS assay (AID 1671197). Also: nearly all actives have a fitted effect of over 65% in size. Also: potency is read from the fitted curve at half-maximal effect. Summed up:
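Luminescent readout of CYP2C19 activity: luciferin product detected 20 min after adding detection reagent. Before that, compound and enzyme-substrate mix preincubated 10 min at room temperature; NADPH-regenerating system started a 1 h, 37C reaction. Ketoconazole as positive control.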
On the technique in general: In a reporter assay the amount or activity of a reporter protein is the signal.

Experiment [12] deals with Cytochrome P450 2C9 (Homo sapiens) (UniProt P11712). In words: Cytochrome P450 Family 2 Subfamily C Member 9 (CYP2C9) small molecule antagonists: luciferase reporter qHTS assay (AID 1671198). Also: series mostly up to about 120 µM; nearly all actives have a fitted effect of over 50% in size. In outline: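 P450-Glo proluciferin substrate with CYP2C9 enzyme; 10 min RT preincubation, then NADPH regeneration 1 h at 37C; luciferin detection reagent 20 min RT, luminescence in relative luminescence units.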
Cytochrome P450 2C9 (Homo sapiens), sequence (P11712 whole entry, looked up): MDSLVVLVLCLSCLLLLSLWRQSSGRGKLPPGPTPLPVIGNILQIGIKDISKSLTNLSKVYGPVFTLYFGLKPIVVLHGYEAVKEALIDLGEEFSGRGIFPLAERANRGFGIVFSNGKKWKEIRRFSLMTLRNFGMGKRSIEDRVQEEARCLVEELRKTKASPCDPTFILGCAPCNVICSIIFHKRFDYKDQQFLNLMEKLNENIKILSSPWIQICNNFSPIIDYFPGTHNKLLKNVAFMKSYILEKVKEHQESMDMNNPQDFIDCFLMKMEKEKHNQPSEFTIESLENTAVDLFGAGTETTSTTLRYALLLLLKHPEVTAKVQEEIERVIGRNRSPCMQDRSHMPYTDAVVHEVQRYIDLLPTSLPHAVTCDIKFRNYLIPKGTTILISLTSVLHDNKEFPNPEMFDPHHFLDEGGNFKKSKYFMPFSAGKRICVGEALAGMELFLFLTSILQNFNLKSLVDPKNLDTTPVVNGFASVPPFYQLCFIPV

Experiment [13] addresses Cytochrome P450 3A4 (Homo sapiens) (UniProt P08684). In words: Cytochrome P450 Family 3 Subfamily A Member 4 (CYP3A4) small molecule antagonists: luciferase reporter qHTS assay (AID 1671201). Also: series mostly up to about 120 µM; nearly all actives have a fitted effect of over 50% in size. Summed up:
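Luminescent readout (RLU) proportional to CYP3A4 activity, from luciferin generated off a proluciferin substrate. Enzyme–substrate mix plus compound 10 min at room temp, NADPH regeneration 1 h, detection reagent 20 min.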

Experiment [14] concerns the target Cytochrome P450 1A2 (Homo sapiens) (UniProt P05177). Briefly: Cytochrome P450 Family 1 Subfamily A Member 2 (CYP1A2) small molecule antagonists: luciferase reporter qHTS assay (AID 1671199). Summed up: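 P450-Glo CYP1A2, 1536-well qHTS: enzyme/proluciferin substrate + cpd (DMSO), 10 min RT; NADPH regen, 1 h RT; detection reagent, 20 min; luminescence, RLU.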
Experiment [15] addresses Voltage-gated inwardly rectifying potassium channel KCNH2 (Homo sapiens) (UniProt Q12809). Briefly: Human Ether-a-go-go-Related Gene (hERG) channel small molecule antagonists: fluorescence cell-based qHTS assay (AID 1671200). Summed up:
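Read-out: thallium influx as a surrogate for potassium, tracked as fluorescence (480 nm ex/540 nm em) every second for 2 min after Stimulus Buffer addition in dye-loaded hERG-U2OS cells.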
A general note: Block of hERG is tested as a sign of cardiac risk.

For experiment [16], the target named is Cytochrome P450 2D6 (Homo sapiens) (UniProt P10635). In words: Cytochrome P450 Family 2 Subfamily D Member 6 (CYP2D6) small molecule antagonists: luciferase reporter qHTS assay (AID 1671196). Also: nearly all actives have a fitted effect of over 50% in size. Also: potency is read from the fitted curve at half-maximal effect. Summed up:
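Read-out is luminescence from luciferin formed by CYP2D6 turnover of a proluciferin substrate, recorded as relative luminescence units. Reactions ran 1 h at room temperature after NADPH regeneration solution was added.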

Experiment [17] has as its target Nuclear receptor subfamily 1 group I member 2 (Rattus norvegicus) (UniProt Q9R1A7). Briefly: Rat pregnane X receptor (rPXR) activation by small molecules, qHTS assay (AID 1346983). Also: nearly all actives have a fitted effect of over 20% in size. The conditions noted are these: rPXR luciferase reporter cells, One-Glo luminescence, 24 h; stronger effect = higher value. In outline: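 Cell-based rPXR activation assay: rPXR cells, 2,000 per well, rested 5hr at 37 C, then exposed to compounds in DMSO for 24 hr at 37 C. Luciferase activity read by One-Glo luminescence after 30 min at room temperature.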

The target of experiment [18] is Nuclear receptor subfamily 1 group I member 2 (Homo sapiens) (UniProt O75469). In words: Human pregnane X receptor (PXR) activation by small molecules, qHTS assay (AID 1346985). Also: nearly all actives have a fitted effect of over 40% in size. Summed up: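 DPX-2 cells (HepG2 co-transfected with a PXR response element and a CYP3A4-promoter luciferase construct) were seeded at 2,000 per well, rested 5 hr at 37C, then exposed to DMSO-dissolved compounds for 24 hr. Activation was read as luciferase luminescence.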
Nuclear receptor subfamily 1 group I member 2 (Homo sapiens), sequence (O75469 whole entry, looked up): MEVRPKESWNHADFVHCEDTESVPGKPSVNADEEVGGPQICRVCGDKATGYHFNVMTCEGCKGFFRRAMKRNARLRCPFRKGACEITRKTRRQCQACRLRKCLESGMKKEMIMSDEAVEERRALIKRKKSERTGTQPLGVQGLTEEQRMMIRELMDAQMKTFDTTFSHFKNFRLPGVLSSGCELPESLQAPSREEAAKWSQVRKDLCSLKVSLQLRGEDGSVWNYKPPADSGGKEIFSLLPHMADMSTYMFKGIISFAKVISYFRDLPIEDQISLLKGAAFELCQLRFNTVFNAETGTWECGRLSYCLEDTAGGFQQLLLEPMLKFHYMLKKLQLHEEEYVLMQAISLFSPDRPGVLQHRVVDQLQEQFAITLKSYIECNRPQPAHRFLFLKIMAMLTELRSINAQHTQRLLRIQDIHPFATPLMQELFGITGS

The target in experiment [19] is Acetylcholinesterase (Homo sapiens) (UniProt P22303). Briefly: Acetylcholinesterase (AChE) small molecule antagonists: colormetric cell-based qHTS assay (AID 1347395; calls by dose curve; also: nearly all actives have a fitted effect of over 30% in size). In outline:
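SH-SY5Y cells; cpd 30 min 37 C; + DTNB/acetylthiocholine, 90 min 37 C; colorimetric thiocholine read; qHTS.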
% is scaled to controls: 0 for no effect and ±100 for the full control effect.

Thyrotropin-releasing hormone receptor (Homo sapiens), sequence (P34981 whole entry, looked up): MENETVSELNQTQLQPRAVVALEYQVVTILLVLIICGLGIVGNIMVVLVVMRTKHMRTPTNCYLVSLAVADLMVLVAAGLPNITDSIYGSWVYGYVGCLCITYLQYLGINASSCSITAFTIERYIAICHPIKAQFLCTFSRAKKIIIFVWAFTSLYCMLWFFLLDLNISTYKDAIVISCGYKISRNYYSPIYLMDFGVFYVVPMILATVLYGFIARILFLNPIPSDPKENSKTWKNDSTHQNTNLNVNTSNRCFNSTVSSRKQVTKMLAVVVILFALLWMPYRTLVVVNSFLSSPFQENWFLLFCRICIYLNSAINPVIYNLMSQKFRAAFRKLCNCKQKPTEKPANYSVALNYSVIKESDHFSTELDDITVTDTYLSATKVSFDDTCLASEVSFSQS
Acetylcholinesterase (Homo sapiens), sequence (P22303 whole entry, looked up): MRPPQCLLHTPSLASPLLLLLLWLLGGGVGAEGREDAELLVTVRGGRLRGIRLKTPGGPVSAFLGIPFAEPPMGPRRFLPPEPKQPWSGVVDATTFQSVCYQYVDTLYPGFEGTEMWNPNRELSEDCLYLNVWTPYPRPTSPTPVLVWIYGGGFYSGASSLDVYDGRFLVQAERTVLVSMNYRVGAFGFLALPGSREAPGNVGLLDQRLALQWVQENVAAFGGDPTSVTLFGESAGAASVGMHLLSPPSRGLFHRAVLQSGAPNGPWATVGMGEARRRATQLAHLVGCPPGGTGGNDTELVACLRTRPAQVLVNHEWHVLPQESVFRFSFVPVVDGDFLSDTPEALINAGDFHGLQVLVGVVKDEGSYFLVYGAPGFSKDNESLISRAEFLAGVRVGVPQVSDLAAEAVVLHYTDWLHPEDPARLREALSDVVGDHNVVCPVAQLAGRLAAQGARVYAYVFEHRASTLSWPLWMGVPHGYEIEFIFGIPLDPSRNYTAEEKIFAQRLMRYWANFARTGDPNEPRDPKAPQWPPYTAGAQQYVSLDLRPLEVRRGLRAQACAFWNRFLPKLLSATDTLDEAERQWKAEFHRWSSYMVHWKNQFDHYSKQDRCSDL
Cytochrome P450 2D6 (Homo sapiens), sequence (P10635 whole entry, looked up): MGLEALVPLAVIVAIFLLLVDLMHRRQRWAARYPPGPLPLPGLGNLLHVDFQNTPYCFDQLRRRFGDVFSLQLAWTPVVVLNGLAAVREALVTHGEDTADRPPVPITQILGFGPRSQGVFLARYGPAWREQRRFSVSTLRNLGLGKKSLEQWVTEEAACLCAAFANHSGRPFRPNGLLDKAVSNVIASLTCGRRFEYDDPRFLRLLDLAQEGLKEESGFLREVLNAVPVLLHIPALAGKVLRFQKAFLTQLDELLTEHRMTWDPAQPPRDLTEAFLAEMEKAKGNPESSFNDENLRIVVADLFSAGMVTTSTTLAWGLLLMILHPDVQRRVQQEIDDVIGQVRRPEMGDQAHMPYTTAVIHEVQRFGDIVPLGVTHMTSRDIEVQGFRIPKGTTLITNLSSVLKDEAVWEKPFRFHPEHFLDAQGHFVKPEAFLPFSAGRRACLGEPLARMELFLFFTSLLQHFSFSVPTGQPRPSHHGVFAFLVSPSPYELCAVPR
Cytochrome P450 1A2 (Homo sapiens), sequence (P05177 whole entry, looked up): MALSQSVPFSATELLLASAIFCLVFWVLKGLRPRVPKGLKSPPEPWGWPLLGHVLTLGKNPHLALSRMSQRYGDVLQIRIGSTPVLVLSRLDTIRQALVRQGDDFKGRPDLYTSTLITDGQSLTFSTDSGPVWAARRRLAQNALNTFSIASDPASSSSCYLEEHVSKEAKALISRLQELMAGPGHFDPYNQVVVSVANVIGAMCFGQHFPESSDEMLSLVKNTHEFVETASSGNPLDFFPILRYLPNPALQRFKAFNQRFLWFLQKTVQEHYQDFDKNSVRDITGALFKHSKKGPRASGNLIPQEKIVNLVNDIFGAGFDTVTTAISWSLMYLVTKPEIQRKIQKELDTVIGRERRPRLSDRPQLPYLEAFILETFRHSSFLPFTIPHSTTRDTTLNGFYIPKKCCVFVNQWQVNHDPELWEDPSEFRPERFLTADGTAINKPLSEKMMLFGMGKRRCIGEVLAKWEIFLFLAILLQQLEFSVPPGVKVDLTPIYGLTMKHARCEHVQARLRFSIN
Voltage-gated inwardly rectifying potassium channel KCNH2 (Homo sapiens), sequence (Q12809 whole entry, looked up): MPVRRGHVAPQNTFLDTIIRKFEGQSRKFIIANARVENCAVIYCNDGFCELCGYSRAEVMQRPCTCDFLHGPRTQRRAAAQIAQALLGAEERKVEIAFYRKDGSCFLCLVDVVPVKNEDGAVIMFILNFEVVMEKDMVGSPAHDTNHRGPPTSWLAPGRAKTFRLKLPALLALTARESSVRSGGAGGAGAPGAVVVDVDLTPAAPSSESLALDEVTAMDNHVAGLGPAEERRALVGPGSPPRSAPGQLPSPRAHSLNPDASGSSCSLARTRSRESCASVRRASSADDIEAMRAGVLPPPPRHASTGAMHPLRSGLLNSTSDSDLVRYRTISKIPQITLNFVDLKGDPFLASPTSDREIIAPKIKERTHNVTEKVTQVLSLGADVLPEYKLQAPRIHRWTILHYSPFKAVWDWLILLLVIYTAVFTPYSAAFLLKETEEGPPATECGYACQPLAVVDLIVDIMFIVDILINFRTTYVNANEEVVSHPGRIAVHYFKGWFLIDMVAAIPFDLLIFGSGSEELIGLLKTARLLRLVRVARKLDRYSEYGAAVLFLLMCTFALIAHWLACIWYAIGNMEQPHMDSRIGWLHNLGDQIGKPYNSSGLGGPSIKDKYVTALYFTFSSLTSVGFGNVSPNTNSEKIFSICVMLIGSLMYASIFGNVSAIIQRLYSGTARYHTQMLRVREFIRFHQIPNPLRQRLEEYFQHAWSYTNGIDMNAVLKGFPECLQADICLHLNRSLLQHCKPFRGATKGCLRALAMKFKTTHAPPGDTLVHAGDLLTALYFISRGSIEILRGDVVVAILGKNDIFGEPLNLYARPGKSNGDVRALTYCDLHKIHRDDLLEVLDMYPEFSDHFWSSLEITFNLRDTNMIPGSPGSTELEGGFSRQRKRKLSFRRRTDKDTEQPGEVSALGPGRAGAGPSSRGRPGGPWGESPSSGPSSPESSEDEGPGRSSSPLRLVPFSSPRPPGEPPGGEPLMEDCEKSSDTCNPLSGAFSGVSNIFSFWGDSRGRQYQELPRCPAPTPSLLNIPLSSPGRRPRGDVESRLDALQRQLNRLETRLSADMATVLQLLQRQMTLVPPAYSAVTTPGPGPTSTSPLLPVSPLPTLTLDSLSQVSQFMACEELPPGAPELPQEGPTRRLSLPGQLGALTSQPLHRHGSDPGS
Nuclear receptor subfamily 1 group I member 2 (Rattus norvegicus), sequence (Q9R1A7 whole entry, looked up): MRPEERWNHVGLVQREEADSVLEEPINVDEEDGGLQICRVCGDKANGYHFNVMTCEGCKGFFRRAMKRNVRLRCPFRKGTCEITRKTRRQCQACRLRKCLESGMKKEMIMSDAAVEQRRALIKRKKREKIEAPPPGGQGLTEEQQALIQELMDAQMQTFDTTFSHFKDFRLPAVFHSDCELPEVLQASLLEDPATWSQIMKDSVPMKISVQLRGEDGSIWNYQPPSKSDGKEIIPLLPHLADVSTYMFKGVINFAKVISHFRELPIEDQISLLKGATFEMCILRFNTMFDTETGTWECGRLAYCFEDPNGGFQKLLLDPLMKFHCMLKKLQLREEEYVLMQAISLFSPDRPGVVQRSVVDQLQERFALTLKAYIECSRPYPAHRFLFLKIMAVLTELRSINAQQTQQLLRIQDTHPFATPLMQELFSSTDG

For the molecule `CS(=O)(=O)Cl`, the molecule was called inactive in experiment [1], in experiment [3] and in [5]. For the same molecule, the Potency result in experiment [2], in [4], in [6], in experiment [7], in [8] and in experiment [9] was “inactive” in each case. Further, the Potency entry in experiment [10], in [11], in experiment [12] and in experiment [13] was “inactive” in each case.
In the case of `O=C1CC(=O)NC(=O)N1`, the molecule was classed as inactive in [1], in [3] and in experiment [5]. Moreover, the Potency result in [2], in experiment [4], in experiment [6], in experiment [7], in experiment [8] and in experiment [9] was “inactive” in each case. Besides, the Potency result in experiment [10], in experiment [11], in experiment [12], in experiment [14], in experiment [15] and in experiment [13] was “inactive” in each case.
On to `C[N+]1(C)CCCCC1`, for which the molecule was classed as inactive in experiment [1], in [3] and in experiment [5]. For the same molecule, the Potency entry in [2], in experiment [4], in experiment [6], in experiment [7], in experiment [16] and in experiment [11] was “inactive” in each case. In addition, the Potency result in [15] and in [13] was “inactive” throughout.
On to `CCCN1CCC[C@@H]2Cc3nc(N)ncc3C[C@H]21`, for which the outcome in experiment [1], in experiment [3] and in experiment [5] was inactive. Also, the Potency entry in [2], in experiment [4], in experiment [7], in experiment [18], in experiment [8] and in experiment [10] was “inactive” throughout. Besides, the Potency entry in experiment [11], in experiment [14] and in [13] was “inactive” throughout. Also, in [17], the max activation is -1.3%. In experiment [16], the Potency was 11 µM (active).
On to `C=C(Cl)CCl`, for which the molecule was called inactive in [1], in experiment [3] and in [5]. Also, the Potency result in [2], in experiment [4], in [6], in experiment [7], in experiment [8] and in [9] was “inactive” each time. The Potency entry in [10], in experiment [16], in experiment [12], in experiment [14], in [15] and in experiment [13] was “inactive” in each case.
With `C=CCN1CC[C@]23CCCC[C@H]2[C@H]1Cc1ccc(O)cc13`, the outcome in [1], in experiment [3] and in experiment [5] was inactive. The Potency entry in [2], in [4], in [6], in experiment [12] and in experiment [14] was “inactive” throughout. In addition, in experiment [17], the max activation was -1.31%.
As to `CCCC(C)C1(CC)C(=O)N=C(S)NC1=O` (stereo not drawn), the molecule was called inactive in [1], in experiment [3] and in experiment [5]. In addition, the Potency entry in experiment [2], in experiment [4], in experiment [6] and in [15] was “inactive” in each case. Besides, the max activation in experiment [17] was -4.4%.
As for `ClCC1CO1` (stereo not drawn), the molecule was classed as inactive in [1], in [3] and in experiment [5]. Also, the Potency result in experiment [2], in experiment [6], in experiment [7], in [18], in experiment [19] and in experiment [8] was “inactive” in each case. In addition, the Potency result in experiment [9], in experiment [10], in experiment [16], in [12], in [14] and in experiment [15] was “inactive” each time. Also, in experiment [13], the Potency entry was “inactive”. Besides, the max activation in [17] is -3.74%. Further, the Potency in experiment [11] was 24.3 µM (active).
